Measurements: PubChem BioAssay (Tox21)
Where “and” joins values, the source holds several entries; their conditions need not be identical. Equal values may be shown once. Inconclusive results are not listed. Calls of active or inactive are those of the source. Unless noted, calls follow the shape of the dose curve; as a rule, active = well fitted curve in the direction sought with a large enough effect in the repeat runs; inconclusive = weak or mixed curves; inactive = no such curve, though single readings can be large; an effect the other way counts as inactive or inconclusive.

Columns and labels:
[1] = qHTS assay for small molecule agonists of the p53 signaling pathway (AID 651631; calls by dose curve; also: nearly all actives have a fitted effect of over 15% in size)
Outline: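 HCT-116 cells carrying a stable p53 response element–beta-lactamase reporter were plated, rested 5 h at 37 °C, then exposed to compound in DMSO for 16 h at 37 °C; reporter activity was read as FRET substrate fluorescence after 2 h at room temperature.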

[2] = qHTS assay for small molecule agonists of the p53 signaling pathway - cell viability (AID 651633; calls by dose curve; also: nearly all actives have a fitted effect of over 30% in size; also: potency is read from the fitted curve at half-maximal effect)
Outline: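 Viability counter-read: CellTiter-Glo luminescence (30 min, room temperature) in the same p53RE-bla plates. These plates had been exposed to compounds for 16 h at 37 C.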

[3] = qHTS assay for small molecules that induce genotoxicity in human embryonic kidney cells expressing luciferase-tagged ATAD5 - cell viability (AID 651634; calls by dose curve; also: nearly all actives have a fitted effect of over 25% in size; also: potency is read from the fitted curve at half-maximal effect)
Outline: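 Cytotoxicity counter-readout: after 15.5 hr compound treatment at 37C, live-cell protease activity in ATAD5-luciferase HEK293T cells measured by CellTiter-Fluor fluorescence, 30 min development at 37C.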

[4] = qHTS assay for small molecule disruptors of the mitochondrial membrane potential - cell viability (AID 720634; calls by dose curve;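 also: human HepG2 liver cancer cells; series mostly up to about 83 µM; nearly all actives have a fitted effect of over 20% in size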)
Outline: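 Cytotoxicity was quantified from ATP content by CellTiter-Glo luminescence in the same wells as the MMP dye read-out. HepG2 (2,000 cells/well) were plated overnight and exposed to compounds for 1 hr at 37 C.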

[5] = qHTS assay to test for compound auto fluorescence at 590 nm (red) in HepG2 cells (AID 720674)
Outline: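 We screened compounds on adherent HepG2 cells, incubating them for an hour at 37 C in 5% CO2 before reading emission at 590 nm under 540 nm excitation; values reflect equivalence to Rose Bengal sodium fluorescence.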

[6] = qHTS assay to test for compound auto fluorescence at 535 nm (green) in HepG2 cells (AID 720675)
[7] = qHTS assay to test for compound auto fluorescence at 460 nm (blue) in HEK293 cells (AID 720678)
Outline: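 Triamterene serves as the blue fluorophore standard. Compound signal at 405/460 nm is read in HEK293 wells (2,000 cells, 10% dialyzed FBS) after overnight treatment at 37C.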

[8] = qHTS assay to test for compound auto fluorescence at 590 nm (red) in HEK293 cells (AID 720679)
Outline: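 We plated HEK293 cells in 10% dialyzed FBS medium, let them adhere for 4-5 hr, then added 23 nL compound. Overnight at 37C and 5% CO2 preceded fluorescence measurement at 540/590nm.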

[9] = qHTS assay for small molecule disruptors of the mitochondrial membrane potential (AID 720635)
Outline: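 Mitochondrial membrane potential tracked with Mito-MPS dye, red aggregates (ex 540/em 590 nm) against green monomers (ex 490/em 535 nm). Compound treatment 1 hr at 37C, dye 30 min in HepG2.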

[10] = qHTS assay for small molecules that induce genotoxicity in human embryonic kidney cells expressing luciferase-tagged ATAD5 (AID 651632); also: nearly all actives have a fitted effect of over 15% in size
Outline: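 A rise in luciferase signal from ATAD5-tagged HEK293T cells marks genetic stress. Cells were exposed to compounds for 16 hr at 37C, 5% CO2, then luciferase was quantified after a 30 min room-temperature incubation with Amplite.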

Measured: Potency

O=C1CC(=O)NC(=O)N1
inactive: [1] | [2] | [3] | [4] | [5] | [6] | [7] | [8]

CCN(CCO)CCO
inactive: [1] | [2] | [3] | [4] | [5] | [6] | [7] | [8]

CCOC1Oc2ccc(OS(C)(=O)=O)cc2C1(C)C (stereo not given)
inactive: [2] | [3] | [4] | [9] | [5] | [6] | [7] | [8]

ClC1=C(Cl)C2(Cl)C(CBr)CC1(Cl)C2(Cl)Cl (stereo not given)
active: [2] 26.6 µM and 61.1 µM
inactive: [3] | [4] | [5] | [6] | [8]

O=[N+]([O-])c1cccc(CCl)c1
inactive: [2] | [3] | [4] | [5] | [6] | [8]

CCOP(=S)(OCC)SCCl
inactive: [10] | [2] | [3] | [4] | [5] | [6] | [7] | [8]

O=C(NC(=O)c1c(F)cccc1F)Nc1cc(Cl)c(F)c(Cl)c1F
inactive: [3] | [4] | [5] | [6] | [7] | [8]

CCC1(c2ccccc2)C(=O)N(COC)C(=O)N(COC)C1=O
inactive: [3] | [4] | [5] | [6] | [7] | [8]

CNC(=O)Oc1cc(C)c(N(C)C)c(C)c1
inactive: [10] | [2] | [3] | [4] | [5] | [6] | [8]

CCOC(=O)C(Cl)Cc1cc(-n2nc(C)n(C(F)F)c2=O)c(F)cc1Cl (stereo not given)
inactive: [10] | [3] | [5] | [6] | [7] | [8]

CCCN1CCC[C@@H]2Cc3nc(N)ncc3C[C@H]21
inactive: [10] | [2] | [3] | [4] | [5] | [6] | [8]

O=c1[nH]c2ccccc2o1
inactive: [10] | [3] | [4] | [5] | [6] | [7] | [8]

CCCC[N+](=O)[O-]
inactive: [10] | [2] | [3] | [4] | [5] | [6] | [7] | [8]

O=C(O)C(Cl)Br (stereo not given)
inactive: [2] | [3] | [4] | [5] | [6] | [8]

CON(C)C(=O)Nc1ccc(Br)c(Cl)c1
inactive: [10] | [2] | [3] | [5] | [6] | [7] | [8]

CCOC(=O)CCl
inactive: [10] | [2] | [3] | [4] | [5] | [6] | [8]

CC[C@@H](CO)NC(=O)[C@@H]1C=C2c3cccc4c3c(cn4C)C[C@H]2N(C)C1
inactive: [10] | [2] | [3] | [4] | [5] | [6] | [8]

CC(C)(N)Cc1ccc(Cl)cc1
inactive: [10] | [2] | [3] | [4] | [5] | [6] | [7] | [8]

C=C(C)[C@H]1CN[C@H](C(=O)O)[C@H]1CC(=O)O
inactive: [10] | [2] | [4] | [5] | [6] | [7] | [8]

COc1cc(CCN)cc(OC)c1OC
inactive: [2] | [3] | [4] | [5] | [6] | [7] | [8]

Cc1ccc(S(=O)(=O)N[C@@H](CCCCN)C(=O)CCl)cc1
active: [3] 29.8 µM
inactive: [4] | [5] | [6] | [8]
